The campaign covered roughly 69,000 compounds. About 8,600 (12%) showed an effect of 50% or more. The entries come from a sample that favours strong results as a whole.

This assay deals with Plasmodium berghei. Description: Screen against P. berghei liver stage (PbLuc), transformed with Luciferase, at 10uM. The class given is functional, HepG2. The conditions noted are these: tested at 10 uM.
As to `CCOc1ccnc(N2CCN(C(=O)c3ccncc3)CC2)n1`, the INHIBITION is recorded as 34.7%.

As to `CC(C)N1CCO[C@@H]2CN(C(=O)Cc3cccs3)CC[C@@H]2C1`, the INHIBITION came out at 59.3%. Under `CN(C)C(=O)COCC1CN(Cc2ccoc2)Cc2ncn(C)c21` (configuration not stated) stands 12.5%; under `O=C(NCCN1CCOCC1)c1cnc(Cc2ccc(F)cc2)s1`, 63.7%. The figure for `CNC(=O)[C@@H]1COC[C@H]2CN(C(=O)c3cccc(OC)c3)C[C@H]21` is 33.4%. Consider `COCCO[C@H]1CCN(C(=O)c2cc(C)on2)[C@H]1Cc1ccccc1`, for which the INHIBITION is reported as 28.2%.

Turning to `CCn1cc(CNC(=O)c2nn(CC)cc2Br)cn1`, the INHIBITION was 76%.

For `c1ccc2c(Cc3nnc([C@H]4CCNC4)o3)c[nH]c2c1`, the INHIBITION stood at 65.6%.

As for `CCc1nc(C2CCCN2Cc2noc(Cc3ccccc3)n2)no1` (configuration not stated), the INHIBITION stood at 72.8%.

Turning to `COc1ccccc1OC(C)CNC(=O)c1cnc[nH]1` (configuration not stated), the INHIBITION is -15.5%. Under `Cc1ccc(NC(=O)C2CSCN2C(=O)c2cnsn2)c(C)c1` (configuration not stated) stands -50.6%. The figure for `Cc1nc(CN2CCCC3(CCN(c4cnn(C)c4)C3=O)C2)cs1` (configuration not stated) is 6.55%; for `CCc1nnsc1C(=O)N1CCCC(n2ccnc2C(C)C)C1` (configuration not stated) it is 53.9%. Under `Cc1nc(C)c(C(=O)N2CCCc3c(F)cccc32)o1` stands 35.2%; under `O=C(CC1CC1)N1CCN(Cc2cccnc2)c2ncccc2C1`, 0.618%; under `Cc1cc2nc(CN(C)c3ccccc3)cc(=O)n2o1`, 12.9%.

As to `O=C(C1=CCCC1)N1C[C@@H]2COC[C@]2(COc2ncccc2F)C1`, the INHIBITION turned out to be 16.8%.

On to `NC(=O)CN1CCCN(C(=O)Cc2ccc3ccccc3c2)CC1`, for which the INHIBITION amounted to -9.98%. Under `COc1cc(C(=O)N(Cc2cnn(C)c2)C(C)C)ccc1C` stands 14.1%. The figure for `Cc1noc(C(C)C)c1C(=O)NCc1cccnc1` is 34.7%.

As to `c1cnc(-c2nc(CNC3CCc4ncnn4C3)cs2)nc1` (configuration not stated), the INHIBITION is recorded as -25.75%. Under `CN1C(=O)[C@@H]2CC[C@H]1CN(Cc1cccc(OCc3ccccn3)c1)C2` stands 47.5%; under `CNC(=O)c1ccc(C(=O)N2CCCC(n3ccnc3)C2)cn1` (configuration not stated), 18.2%. As for `NC(=O)NCC(=O)N1C[C@@H]2CC[C@H]1CN(C1Cc3ccccc3C1)C2`, the INHIBITION is reported as 21%.

Consider `CCC(=O)N1CCC2(CCC(N3CCCC3)c3ccccc32)CC1` (configuration not stated), for which the INHIBITION was 40.8%. Turning to `COc1ccc(C2=NOC(CO)C2)cc1` (configuration not stated), the INHIBITION is 35.8%. Under `Cc1ccc(S(=O)(=O)N2CCN(CCCn3ccnc3)CC2)cc1` stands 81%; under `CC(C)c1ccc(OCCNC(=O)N2CCS(=O)(=O)CC2)cc1`, -12.21%. The figure for `CCn1ccnc1CN1CCCN(C(=O)c2cc[nH]n2)CC1` is -18.45%. Under `Clc1ccc(-n2cnnc2CCCN2CCOCC2)cc1` stands 15.6%; under `COC1CN(C(=O)OCC(C)C)CCC(=O)N(C)c2ccccc21` (configuration not stated), 52.5%; under `CN1CCN(C(=O)[C@@H]2CC[C@@H]3[C@@H](CCN3c3ncccn3)O2)CC1`, 34.6%. On to `Cc1cccc(NC2CCN(C(=O)Nc3ccc(F)c(F)c3)CC2)n1`, for which the INHIBITION is 67.4%. The figure for `NC(=O)CN1CCC(c2noc3cc(F)ccc23)CC1` is 18.7%; for `Cn1nc2c(cc1=O)CN(Cc1nc(-c3ccsc3)no1)CC2` it is -7.31%. The figure for `CCOc1ncccc1NC(=O)N1CCN(c2ccc(O)cc2)CC1` is -5.845%; for `O[C@@]1(c2ccccn2)CC[C@H]2CN(Cc3cccc(Cl)c3Cl)C[C@H]21` it is 61.4%; for `CC(C)NCC1(COc2ccccc2)C[C@@H](O)[C@@H](O)C1` (some centres not stated) it is 38.3%.

For `Cc1nc(CN2CCCC(Cn3cc(CCO)nn3)C2)c[nH]1` (configuration not stated), the INHIBITION is reported as 18.5%. The figure for `Cc1nc(NCC2CC2)nc2c1COCC21CCN(S(=O)(=O)C2CC2)C1` (configuration not stated) is 66%. Regarding `CCOC(=O)CC(c1ccc(OC)cc1)c1c(O)n[nH]c1C` (configuration not stated), the INHIBITION is -14.9%.

In the case of `CC(=O)N1CCCN(C(=O)NC(C)c2ccc(C)o2)CC1` (configuration not stated), the INHIBITION was 11.3%.

On to `Cn1c(CN2CCOCC2)nnc1C1CCCN(C(=O)CCC2CC2)C1` (configuration not stated), for which the INHIBITION was found to be 8.51%.

Consider `COc1cc(C(=O)N(C2CC2)C2CC(=O)NC2=O)ccc1C` (configuration not stated), for which the INHIBITION is 31%.

For `Cc1ccc(CN(CCCN2CCOCC2)Cc2[nH]cnc2C)o1`, the INHIBITION is -18.9%. `Cc1ccc(C(=O)N2CCN3C[C@H](Oc4cccnc4)C[C@H]3C2)cn1`: the INHIBITION is on record as 39.3%. Under `Cc1nc(CN(C)C2CCN(Cc3nc4ccccc4n3C)C2)no1` (configuration not stated) stands 48.2%; under `COCC(=O)N1CCCC(c2cc(C(F)F)n3ncnc3n2)C1` (configuration not stated), 59.3%; under `COc1cc(CNC2CCCN(c3ncccn3)C2)cc2c1OCO2` (configuration not stated), -34.8%. Under `COCc1ccccc1C(=O)N1CCCC(c2cc(C)[nH]n2)C1` (configuration not stated) stands 40.9%. The figure for `CCc1ccc(C2COCCN2C(=O)Nc2cc(C)on2)o1` (configuration not stated) is -107%; for `COc1ccc(NC(C)=O)cc1OCc1cccnc1` it is 66.5%.

For the molecule `CCc1cnc(NCCS(=O)(=O)CC(C)C)nc1`, the INHIBITION is 53.7%. As for `CCc1noc(C(C)N2CCc3c(ncn3C3CC3)C2)n1` (configuration not stated), the INHIBITION was -1.04%. Under `O=C(NCCNc1cc(N2CCCC2)ncn1)c1cnccn1` stands 19.2%; under `Cn1cc(-c2cnc(-c3ccnn3C)nc2)cc1C(=O)N1CCCC1`, -4.26%; under `COc1ccccc1C1CCCN1CC(=O)N1CCC(C(N)=O)CC1` (configuration not stated), 34%. With `CC(C)c1ccc2c(c1)CCCN2C(=O)CN(C)S(C)(=O)=O`, the INHIBITION worked out at 48.3%.

Turning to `O=C(NC1CC1)c1ccc2ccc(N3CCN(CC4CC4)CC3)n2c1`, the INHIBITION is reported as 34.9%. For the molecule `Clc1snnc1CN1CCCCC1Cn1cncn1` (configuration not stated), the INHIBITION was 10.8%. With `Cc1cc(C)n(CC2CN(Cc3ccccn3)CCO2)n1` (configuration not stated), the INHIBITION was 12.415%. The figure for `CC(C)c1nc(CN(C)Cc2ncccc2C(=O)O)cs1` is 15.7%; for `CCS(=O)(=O)CCN1CCN(C(C)c2cccnc2)CC1` (configuration not stated) it is 24.2%. Under `O=C(N1CCCC1)N1CCc2onc(COc3cccnc3)c2C1` stands 20.6%; under `COCCn1/c(=N\C(=O)CN(C)S(C)(=O)=O)sc2cc(OC)ccc21`, 2.29%; under `CCN1CCNC(=O)C12CCN(C(=O)Cc1ccsc1)CC2`, -23.1%. `CC(C)c1nc(CN2CCC(c3ccnn3CCO)CC2)no1`: the INHIBITION is listed as 38.5%.

(Values after ChEMBL document CHEMBL4513216, “Probing the Open Global Health Chemical Diversity Library for Multistage-Active Starting Points for Next-Generation Antimalarials” (ACS Infect Dis, 2020).)
